High-throughput results (PubChem)
Only some compounds are listed: those with a hit (about 2.4% of all), similar ones and a draw of the others.
ANO1 activ: activates or potentiates the mouse TMEM16A chloride channel | HEK293 TMEM16A/YFP-H148Q/I152L, iodide quench fluorescence; active compounds read low | AID 623877 | Q8BHY3 | 340,000 tested, 0.3% active | B-score at 10 µM;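 active = fluorescence-ratio B-score plate-corrected deviation score at least 3 library SD below zero, with starting fluorescence score within 5 deviations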;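 note: channel opened by trigger with iodide after compound preincubation; score built on the fluorescence ratio of max minus min over baseline; more negative score means more quench and so TMEM16A activation or potentiation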
TMEM16A inh: inhibitors of mouse TMEM16A calcium-activated chloride channel; Q8BHY3; HEK293 TMEM16A/YFP iodide influx fluorescence, ionomycin; normalized B-score (activity score, 25-100; higher = stronger inhibition) at 10 µM; 310,000 tested, 1.2% active;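 active = ratio plate-corrected score three or more library SD toward inhibition, starting fluorescence score within five deviations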;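 note: score derived from kinetic fluorescence span divided by baseline fluorescence per well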
CHT block: inhibits the human high affinity choline transporter. 310,000 tested, 0.86% active. Q9GZV3. CHT-expressing cells, membrane potential dye, choline response; active compounds read low. AID 488975. B-score at 10 µM;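 active = B-score over 3 SD under the library average, and starting fluorescence ratio not unusually high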;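 note: choline stimulus applied at its EC90 after an EC20 pre-addition; B-score computed on integrated fluorescence ratio after choline addition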
CHT PAM: allosteric activators of human choline transporter CHT; B-score at 10 µM; Q9GZV3; 310,000 tested, 0.49% active; CHT-expressing cells, membrane potential dye, choline EC20; active compounds read high; LV-AA mutant CHT in HEK293 cells;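 active = initial fluorescence not abnormally high and integrated response B-score, plate-corrected, over 3 SD above library mean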
TMEM16A reconf: re-confirmation of mouse TMEM16A chloride channel inhibitors; shares compounds with TMEM16A inh; HEK293 TMEM16A/YFP-H148Q, iodide quench fluorescence; ionomycin added to raise cell calcium; inhibition, % at 10 µM; 2,300 tested, 39% active; AID 652189;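 active = mean duplicate percent inhibition, scaled so buffer wells are 0 and the reference blocker 100, over three buffer SD above buffer mean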
TMEM16A Ca cntr: alters calcium mobilization in TMEM16A HEK293 cells, counter-screen. shares compounds with TMEM16A inh. TMEM16A/YFP HEK293, Fluo4 calcium mobilization. calcium response (% of ionomycin), % at 10 µM. 2,300 tested, 2% active. AID 652231;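 active = duplicate-averaged calcium signal over 20% of the ionomycin maximum, relative to buffer baseline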;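 note: each well's signal is peak minus trough fluorescence divided by its pre-addition baseline; 0% = buffer wells and 100% = ionomycin wells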
Parental YFP cnt: acts in parental YFP-HEK293 cells lacking TMEM16A, counter-screen. shares compounds with TMEM16A inh. iodide YFP quench, ionomycin. YFP ratio F(max-min)/F0 at 10 µM. 2,300 tested, under 10 active;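 active = yellow fluorescent protein signal ratio exceeding the buffer control mean by over 5 SD of those controls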;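 note: ratio is mean of duplicate wells from kinetic YFP trace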
ClC-1 inh: blocks the rat ClC-1 voltage-dependent chloride channel. shares compounds with TMEM16A inh. CHO ClC-1-YFP, iodide influx fluorescence quench; iodide control reads 0, buffer control 100. ratio percent, % at 10 µM. 2,300 tested, under 10 active;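 active = duplicate-mean ratio percent above the mean of iodide-only control wells, which defines zero, plus 5 of their SD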;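 note: higher percent means stronger block of ClC-1 iodide influx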
Target sequence (P35524 whole entry, looked up): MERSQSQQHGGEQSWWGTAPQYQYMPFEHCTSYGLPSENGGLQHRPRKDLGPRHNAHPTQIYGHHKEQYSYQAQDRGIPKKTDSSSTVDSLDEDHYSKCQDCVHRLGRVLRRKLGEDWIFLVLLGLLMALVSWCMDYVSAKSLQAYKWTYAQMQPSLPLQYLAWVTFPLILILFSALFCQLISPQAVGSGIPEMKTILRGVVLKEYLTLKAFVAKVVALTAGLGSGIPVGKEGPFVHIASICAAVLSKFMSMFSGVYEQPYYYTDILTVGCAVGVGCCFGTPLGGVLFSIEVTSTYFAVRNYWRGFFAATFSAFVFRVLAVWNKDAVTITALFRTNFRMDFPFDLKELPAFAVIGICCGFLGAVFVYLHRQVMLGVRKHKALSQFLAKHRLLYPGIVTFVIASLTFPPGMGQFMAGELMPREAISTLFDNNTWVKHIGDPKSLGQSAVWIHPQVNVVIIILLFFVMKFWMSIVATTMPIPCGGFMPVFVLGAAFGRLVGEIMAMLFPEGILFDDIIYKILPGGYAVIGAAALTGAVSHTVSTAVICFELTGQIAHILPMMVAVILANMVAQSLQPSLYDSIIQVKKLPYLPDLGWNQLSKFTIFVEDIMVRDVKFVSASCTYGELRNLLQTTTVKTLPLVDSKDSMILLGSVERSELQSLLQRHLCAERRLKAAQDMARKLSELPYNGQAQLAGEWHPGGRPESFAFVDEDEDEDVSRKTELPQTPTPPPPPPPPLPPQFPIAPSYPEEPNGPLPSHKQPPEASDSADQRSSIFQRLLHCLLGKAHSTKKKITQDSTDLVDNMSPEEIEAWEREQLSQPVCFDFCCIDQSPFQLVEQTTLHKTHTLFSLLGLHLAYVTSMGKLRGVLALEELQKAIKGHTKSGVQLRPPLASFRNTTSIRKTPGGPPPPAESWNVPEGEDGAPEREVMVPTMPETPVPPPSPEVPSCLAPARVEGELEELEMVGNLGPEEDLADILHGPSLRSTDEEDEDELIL
* = called active by the depositor; i = inactive; x = not tested or not shown.

SMILES | ANO1 activ | TMEM16A inh | CHT block | CHT PAM | TMEM16A reconf | TMEM16A Ca cntr | Parental YFP cnt | ClC-1 inh
Cc1ccc(C(C)NC(=O)c2c(C)noc2C)cc1C (stereo unspecified) | i | 25* | i | i | i | i | -1.02 | -10.0
O=C(CCCN1C(=O)/C(=C/c2ccc(F)cc2)SC1=S)NC1CCS(=O)(=O)C1 (stereo unspecified) | i | i | i | i | x | x | x | x
O=c1[nH]c2ccccc2n1CCCSCCCn1c(=O)[nH]c2ccccc21 | i | 100* | i | i | 38.5%* | i | -0.934 | -7.5
COc1ccc(Cc2nc(-c3ccc(-n4cccc4)cc3)no2)cc1OC | i | 100* | i | i | i | i | -1.2 | -0.5
Clc1ccc(NC2=NCCC2)cc1Cl | i | i | i | i | i | i | -1.21 | -8.0
COCCOC(=O)c1[nH]c2c(c1C)C(=O)CC(c1ccc(N(C)C)cc1)C2 (stereo unspecified) | i | i | i | i | x | x | x | x
COC(=O)c1c(C)oc2ccc(NS(=O)(=O)c3cccs3)cc12 | i | 100* | i | i | 31.0%* | i | -1.03 | -17.5
CCC(=O)c1ccc(OCC(O)CN2CCN(S(=O)(=O)c3ccc(NC(C)=O)cc3)CC2)cc1 (stereo unspecified) | i | i | i | i | x | x | x | x
CCCCn1c(N)c(N(CC(C)C)C(=O)C2CC(=O)N(Cc3ccco3)C2)c(=O)[nH]c1=O (stereo unspecified) | i | i | i | i | x | x | x | x
CNc1ccccc1C(C)(C)c1cc(-c2cccc(OC)c2)no1 | i | 25* | i | i | 23.0%* | i | -0.847 | -4.5
O=c1[nH]c2ccccc2nc1/C=C/c1ccccc1 | i | i | i | i | x | x | x | x
Oc1ccccc1Cc1c(O)ccc2ccccc12 | i | 25* | i | i | 38.5%* | i | -1.13 | -8.5
CN(C)S(=O)(=O)c1cccc(NC(=O)CCCc2nc3ccccc3c(=O)[nH]2)c1 | i | i | i | i | x | x | x | x
CCOC(=O)CSc1ccc2nnc(-c3cccs3)n2n1 | i | i | i | i | x | x | x | x
O=C(N[C@@H](Cc1ccccc1)C(=O)N1CCN(S(=O)(=O)c2cccc(F)c2)CC1)c1ccco1 | i | x | x | x | x | x | x | x
CCOC(=O)c1ccc(NC(=O)CSc2ccc(-c3cccnc3)nn2)cc1 | i | 25* | i | i | i | i | -1.13 | -5.0
CCN(C1CCCCC1)S(=O)(=O)c1ccc(OC)c(C)c1 | i | 100* | i | i | i | i | -1.18 | -4.5
Cc1[nH]n(-c2ccccc2)c(=O)c1C(c1ccc(O)c([N+](=O)[O-])c1)c1c(C)[nH]n(-c2ccccc2)c1=O | i | 100* | -6.12* | i | 34.5%* | i | -0.923 | -11.5
Cn1c(=O)oc2cc(S(=O)(=O)N3CCN(C(=O)c4ccco4)CC3)ccc21 | i | 100* | i | i | i | i | -1.01 | -5.5
O=C(NCc1ccncc1)C(=O)Nc1nc(C23CC4CC(CC(C4)C2)C3)cs1 | i | 100* | i | i | 18.0%* | i | -1.05 | -19.0
Cc1cc(Cl)c(S(=O)(=O)N2CCN(c3ccccn3)CC2)cc1OCC(=O)NC1CCCCC1 | i | 100* | i | i | i | i | -1.12 | -5.0
CC(C)(C)C1CCc2onc(C(=O)Nc3ccc(F)cc3F)c2C1 (stereo unspecified) | i | 100* | i | i | i | i | -1.03 | -3.5
CCCc1nnc(NC(=O)CCC(=O)N2CCN(C3CCCC3)CC2)s1 | i | i | i | i | x | x | x | x
O=C(Nn1nnnc1Nc1ccccc1)C12CC3CC(CC(C3)C1)C2 | i | 25* | i | i | i | i | -0.8 | -5.5
CCN(C(=O)COC(=O)c1ccccc1Nc1cccc(C)c1C)C1CCS(=O)(=O)C1 (stereo unspecified) | i | 100* | i | i | i | i | -0.923 | -8.5
SMILES | ANO1 activ | TMEM16A inh | CHT block | CHT PAM | TMEM16A reconf | TMEM16A Ca cntr | Parental YFP cnt | ClC-1 inh
CCc1ccc(C(C)NC(=O)c2ncn[nH]2)cc1 (stereo unspecified) | i | i | i | i | x | x | x | x
CCOC(=O)C1CCCN(C(=O)CCNC(=O)Cn2ccc3ccccc3c2=O)C1 (stereo unspecified) | i | i | i | i | x | x | x | x
COc1cccc(NC(=O)CN(C)C(=O)c2cccc(S(=O)(=O)N3CCN(c4ccc(F)cc4)CC3)c2)c1 | i | 100* | i | i | i | i | -0.977 | -2.0
O=C(NC1CCCC1)C1CCCN1C(=O)Oc1ccccc1 (stereo unspecified) | i | i | i | i | x | x | x | x
COc1ccc2cc(C(=O)NCCO)sc(=O)c2c1OC | i | 25* | i | i | i | i | -1.06 | -11.0
COc1ccccc1CN=Cc1[nH]c2ccc(Br)c(Cl)c2c1O | i | i | i | i | 16.0%* | i | -0.895 | -7.5
O=C(NNC(=S)Nc1ccc(Br)cc1)c1ccccc1 | i | i | i | i | x | x | x | x
CC(=O)NC1=C(C#N)C(c2ccccc2)c2c(ccc3ccccc23)O1 (stereo unspecified) | i | i | i | i | x | x | x | x
CCC(C)(C)n1nnnc1CN(Cc1ccc(Cl)cc1)Cc1ccco1 | i | 25* | i | i | 22.5%* | i | -1.1 | -15.5
COc1cc2c(cc1NCc1ccccn1)oc1ccccc12 | i | 100* | i | i | i | i | -1.04 | -13.0
O=C(CSc1nnc(-c2ccco2)c(-c2ccco2)n1)Nc1ccccc1 | i | i | i | i | x | x | x | x
O=C(O)c1ccccc1C1c2ccccc2Oc2ccccc21 | i | x | x | x | x | x | x | x
COc1ccc(C2=NS(=O)(=O)N(C)C(C(=O)N3CCc4ccccc4C3)=C2)cc1OC | i | 25* | i | i | 25.5%* | i | -0.929 | -9.0
COc1ccccc1N1CCN(CC(=O)Nc2cc(C)nn2-c2nc(C)cc(C)n2)CC1 | i | x | x | x | x | x | x | x
CCOC(=O)c1ccccc1NC(=O)COC(=O)CCC1CCCC1 | i | x | x | x | x | x | x | x
CCN1CCCc2cc(CN(CCN3CCOCC3)C(=S)Nc3cccc(Cl)c3)ccc21 | i | i | i | i | x | x | x | x
C/C(=N/Nc1ccc(C(=O)O)cc1)c1ccc(O)c(O)c1O | i | i | i | i | x | x | x | x
